# Data: PubChem BioAssay (NCI)
# Compounds without any hit were thinned out: in the full panel of roughly 79,000, 15% have a hit. Unmarked numbers belong to inactive results. The source made the active and inactive calls. Rule as the data show it: active = growth inhibition above about 70%; inactive = the rest.
# How the values were obtained:
# [1] = NCI Yeast Anticancer Drug Screen. Data for the rad50 strain (AID 155);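 also: 0% = growth of vehicle-only cultures of the same strain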; settings: S. cerevisiae rad50 strain growth inhibition, hits give high values
# In short: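 Cells are treated with compound, grown, and their growth is then scored against vehicle-only cultures of the same repair-deficient yeast strain.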
# [2] = NCI Yeast Anticancer Drug Screen. Data for the mec2-1 strain (AID 157); settings: S. cerevisiae mec2-1 strain, hits give high values
# In short: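 Mutant yeast (mec2-1) grown with compound; growth inhibition relative to vehicle control reported.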
# [3] = NCI Yeast Anticancer Drug Screen. Data for the sgs1 mgt1 strain (AID 161);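 also: 0% = growth of cultures given vehicle only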; settings: S. cerevisiae sgs1 mgt1 strain, hits give high values
# In short: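 This yeast growth screen uses a strain with defined DNA-repair lesions; compound-treated growth is compared with vehicle-treated growth.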
# [4] = NCI Yeast Anticancer Drug Screen. Data for the cln2 rad14 strain (AID 165);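 also: 0% = growth equal to vehicle treated cultures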; settings: S. cerevisiae cln2 rad14 strain, hits give high values
# In short: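 Readout is yeast growth inhibition versus vehicle-treated controls, using a strain with cln2 and rad14 alterations exposed to compound.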
# [5] = NCI Yeast Anticancer Drug Screen. Data for the bub3 strain (AID 167); settings: S. cerevisiae bub3 mutant strain, hits give high values
# In short: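 Part of a panel of yeast mutants defective in DNA damage repair or cell cycle regulation. Each strain is grown with compound, and inhibition is calculated relative to solvent-treated cultures.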
# [6] = NCI Yeast Anticancer Drug Screen. Data for the mlh1 rad18 strain (AID 175); settings: S. cerevisiae mlh1 rad18 strain growth inhibition, hits give high values
# In short: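 Genetically defined yeast (DNA repair-deficient) exposed to compounds; growth inhibition determined relative to vehicle.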
# [7] = at 5.0 µM (retest, dose inferred, filed as 0.5)
# [8] = at 50.0 µM (retest, dose inferred, filed as 5.0)
Structure (SMILES),"growth inhibition [1, 7]","growth inhibition [1, 8]",growth inhibition ([1]; at 50.0 µM),"growth inhibition [2, 7]","growth inhibition [2, 8]",growth inhibition ([2]; at 50.0 µM),"growth inhibition [3, 7]","growth inhibition [3, 8]",growth inhibition ([3]; at 50.0 µM),"growth inhibition [4, 7]","growth inhibition [4, 8]",growth inhibition ([4]; at 50.0 µM),"growth inhibition [5, 7]","growth inhibition [5, 8]",growth inhibition ([5]; at 50.0 µM),"growth inhibition [6, 7]","growth inhibition [6, 8]",growth inhibition ([6]; at 50.0 µM)
CCc1ccc2c(c1)N(CCCN(CCCl)CCCl)c1ccccc1S2,-4%,85% (active),98.5% (active),44%,59%,99.2% (active),-4%,89% (active),98.6% (active),-1%,53%,96.8% (active),-1%,94% (active),98.5% (active),-2%,94% (active),98.6% (active)
C[CH2][Sn]1([CH2]C)[c]2ccccc2Oc2cccc[c]21,99% (active),98% (active),99% (active),99% (active),99% (active),99.4% (active),99% (active),99% (active),99.3% (active),97% (active),98% (active),98.8% (active),99% (active),99% (active),99.2% (active),99% (active),99% (active),99% (active)
ClC1=C(Cl)C2(Cl)C(C3CO3)CC1(Cl)C2(Cl)Cl (centres undefined),0%,10%,76.1% (active),-1%,11%,69.3%,-2%,12%,90.8% (active),-12%,-13%,34.4%,4%,28%,89.7% (active),0%,18%,55.9%
COC12[C@@H]3N[C@@H]3CN1C1=C(C(=O)C(NCCSSCCNC3=C(C)C(=O)C4=C(C3=O)C(COC(N)=O)[C@]3(OC)C5N[C@@H]5CN43)=C(C)C1=O)[C@@H]2COC(N)=O (some centres undefined),35%,73% (active),63.1%,18%,82% (active),49%,41%,74% (active),3.55%,19%,53%,39.4%,17%,52%,-8.85%,54%,93% (active),79% (active)
COc1ccc(OC)c(C=O)c1,1%,5%,24.9%,0%,7%,-12.2%,-2%,12%,-11.7%,2%,4%,-38.2%,2%,7%,-35%,-1%,14%,-8%
Cc1ccc(NP(=O)(Oc2ccccc2)N(CCCl)CCCl)cc1 (centres undefined),11%,10%,74% (active),-8%,10%,23.9%,8%,20%,73.5% (active),30%,61%,56.5%,14%,32%,62%,-10%,-5%,54.6%
Nc1c(Br)cc(Br)c2c1C(=O)c1ccccc1C2=O,5%,-1%,-10.6%,2%,0%,-9.45%,3%,0%,11.6%,0%,3%,41.9%,1%,4%,7.65%,9%,-1%,4.5%
CCCCCCCC[N+](CCCC)(CCCC)CCCC (tested in a mixture with another compound),99% (active),99% (active),99.5% (active),99% (active),100% (active),99.7% (active),100% (active),100% (active),99.5% (active),97% (active),99% (active),99.5% (active),100% (active),99% (active),99.7% (active),99% (active),99% (active),99.3% (active)
COc1ccc(-c2c(C)c(C(=O)O)nc(-c3ccc4c(O)c(OC)c5c(c4n3)=NC(C)(C)N=5)c2N)c(O)c1OC,76% (active),92% (active),75.1% (active),20%,68%,33%,39%,60%,41.4%,16%,76% (active),47%,-1%,7%,19.9%,59%,87% (active),61.5%
COC(=O)C1=C(O)C(C(=O)OC)[C@]2(O)[C@@H](C(=O)OC)[C@H]1C[C@@H](c1ccccc1)[C@@H]2C(=O)OC (some centres undefined),4%,98% (active),97.7% (active),3%,97% (active),98.3% (active),10%,97% (active),98.3% (active),11%,92% (active),84.3% (active),3%,97% (active),98.2% (active),10%,98% (active),98.6% (active)
Cc1cccc(C)c1NC(=O)/C(CC(=O)CC(c1ccccc1)c1c(O)c2ccccc2oc1=O)=N/O (centres undefined),26%,60%,1.1%,20%,34%,-5.8%,13%,55%,-1.5%,28%,45%,-10.4%,35%,50%,4.85%,25%,43%,2.1%
NC(=O)/C=C/C(=O)O (tested in a mixture with another compound),0%,1%,-5.5%,2%,-1%,66.5%,0%,3%,7.2%,1%,1%,23.1%,-7%,-4%,95.7% (active),-1%,2%,17.5%
CC(=O)OCC12CCC(C)=CC1OC1C3(O)N=C(C)OC3C2(C)C12CO2 (centres undefined),35%,78% (active),32.2%,28%,55%,69%,46%,76% (active),41%,38%,64%,56.3%,18%,69%,41.9%,46%,75% (active),18.4%
